Experimental data: PubChem BioAssay (NCI)
Several values for one entry are separate records, joined by “and”; a condition that tells them apart may be missing. Identical values can stand only once. This is part of a sample that, as a whole, favours compounds with a hit. Of some 83,000 tested, about 20% had one in any assay.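 Treatment: one concentration, 48 hours, 96-well format. Scoring: percent growth, with anything below 10 considered active.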 A number with no mark means an inactive call. Activity calls are given as the source filed them.

system: MDA-MB-468 breast; test: NCI-60 one-dose screen, 48 h (100 = growth as untreated, 0 = no growth, -100 = all killed); conditions: 10 µM unless noted

| Compound | growth |
| --- | --- |
| O=C(N/N=C/c1ccc(O)cc1O)c1cccc(Nc2ccnc(C(F)(F)F)c2)c1 | 43.1% |
| Nc1ncc(-c2ccc(C(F)(F)F)cc2)c(NC2CCCCCC2)n1 | -3.25% (active) |
| CC(C)c1nn(-c2ccccc2)c(N2CCCCC2)c1/C=N/NC(N)=S | 89.6% |
| Cc1c2ccncc2c(C)c2c1c1ccccc1n2CCCCCC(=O)O | 86.3% |
| Nc1nc(N)c2nc3c(nc2n1)CCCCCCCCCC3 | 58.1% |
| COc1cc(C=Nc2oc(-c3ccccc3)c(-c3ccccc3)c2C#N)cc(CN2CCCCC2)c1O | 95.6% |
| N=C(N)c1ccc(-c2ccc(-c3ccc(-c4cccs4)s3)s2)cc1 | 96.5% |
| COc1c(N2CC3CCCNC3C2)c(F)cc2c(=O)c(C(=O)N/N=C/c3ccccc3)cn(C3CC3)c12 (stereo not given) | 83.7% |
| Cc1cc(C2=NNC(=O)Cc3cc4c(cc32)OCCO4)cc(C)c1N | 9.52% (active) |
| O=S(=O)(Nc1ccc(-n2cnc3cc(-c4ccc(O)cc4)ccc32)cc1)c1ccccc1 | 100% |
| O=C(Nc1cccnc1)c1ccc2ccc3ccc(C(=O)Nc4cccnc4)nc3c2n1 | -1.83% (active) |
| COc1ccc(C2=CC(c3cc(OC)c(OC)c(OC)c3)NC(=O)N2)cc1OC (stereo not given) | -12.6% (active) |
| Cc1ccc(C2=C/C(=C/c3ccc(Br)cc3)C(=O)N2CCc2ccc(S(N)(=O)=O)cc2)cc1 | 92.7% |
| NC(N)=N/N=C(/c1ccccc1)c1ccc(N)cc1 | 119% |
| COC(=O)c1ccc2oc(NC(=O)c3ccc(N4CCOCC4)c([N+](=O)[O-])c3)nc2c1 | 113% |
| Cc1nc(Nc2ccc(S(=O)(=O)Nc3cc(C)on3)cc2)c2ccccc2n1 | 104% |
| COc1cc(-c2nc(SCC(=O)Nc3ccc(C(C)=O)cc3)[nH]c(=O)c2C#N)cc(OC)c1OC | -12.8% (active) |
| COc1ccc(C(=O)Nc2ccc3nc(N4CCCCC4)cc(C)c3c2)cc1OC | 73.6% |
| COc1cc(/C=C/C(=O)c2c(C)oc3nc[nH]c(=O)c23)cc(OC)c1OC | 64.3% |
| Cc1ccc(NC(=O)c2ccc(Nc3ncnc4c3cnn4-c3cccc(F)c3)cc2)cc1 | 96.6% |

| Compound | growth |
| --- | --- |
| O=C(Nc1ccc(C(=O)O)c(O)c1)c1ccccc1 | 105% and 104% |
| Cc1ccc(NC(=O)Cn2nncc2CN2C(=O)CSC2=O)cc1C | 95.5% |
| COc1ccc(/C=C\c2nc3ccccc3s2)cc1OP(=O)(O)O | 12.4% |
| COP(=O)(OC)c1nnn(-c2cccc([N+](=O)[O-])c2)c1C | 120% |
| Cc1nc(/N=C(\N)NC(=O)Nc2ccccc2Cl)sc1C | 2.23% (active) |
| Oc1c(Cl)cc(Cl)cc1/C=N/Nc1nnc(N/N=C/c2cc(Cl)cc(Cl)c2O)c2ccccc12 | -29.9% (active) |
| O=C(Nc1ccc(I)cc1F)c1cc(F)ccc1O | -3.61% (active) |
| O=C(Nc1ccccc1C(=O)N/N=C(\c1ccccc1)c1ccccn1)c1ccccc1 | -19.4% (active) |
| O=C1/C(=C\c2cn(Cc3ccccc3)c3ccc(Br)cc23)c2ccccc2N1c1c(Cl)cccc1Cl | 84.1% |
| O=C(Nc1cccc(Cl)c1)Oc1c(Cl)c(Cl)c(Cl)c(Cl)c1Cl | 110% |
| CC(C)OC(=O)NNC(=O)c1ccncc1 | 118% |
| C=CC[Se]C(=O)Cc1c(C)n(C(=O)c2ccc(Cl)cc2)c2ccc(OC)cc12 | -37.5% (active) |
| CCNCCNc1cc(-c2ccc(C(=O)OC)cc2)c(C#N)c2nc3ccccc3n12 | 31.4% |
| Cc1nc(N)sc1-c1csc(Nc2ccc(C(F)(F)F)cc2)n1 | -28.9% (active) |
| COc1ccc(C(=O)/C=C/c2c(OC)cc(OC)cc2OC)c(OC)c1 | -25.1% (active) |
| O=[N+]([O-])c1ccc(Sc2ncccn2)c([N+](=O)[O-])c1 | 5.95% (active) |
| COC(=O)CC[C@@H]1O[C@@H](c2ccc(F)cc2)[C@@H](O)[C@H]1O | 96.5% |
| COc1ccc(OC)c(-c2c(C#N)c(-c3ccco3)nc3c2c(-c2ccccc2)nn3-c2ccccc2)c1 | 98.4% |
| Clc1cccc(CNc2c3ccccc3nc3ccccc23)c1 | -18.4% (active) |
| O=[N+]([O-])c1ccc(N=Nc2ccc(O)cc2O)cc1 | -4.48% (active) |
